In the supplement of paper PMC12808144 one finds cell viability data, which are given here for eight compounds.

The test deals with Mel-DCC-11-R. As to the kind of experiment: cell viability relative to DMSO control (fraction of DMSO control); higher = less cytotoxic, active = 0.8 or less. To be noted: 1 µM; 120 h; vemurafenib co-treatment 0 µM. The method in brief:
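Three cell types were screened against 315 approved anti-cancer drugs from TargetMol, acoustically pre-spotted in 384-well plates at 1 µM in duplicate over 120 h: NHEM-hTERT immortalized melanocytes (2500/well), patient-derived Mel-DCC-11 and its resistant subline Mel-DCC-11-R (both 1500/well), all in 40 µl per well. The subline was tested alone and with 8 µM of its selecting drug. Viability, measured by luminescence, was normalised to vehicle controls and averaged across duplicates, with ATPlite 1step as the readout.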
For the compound `CC(/C=C/C=C(\C)C(=O)O[C@@H]1O[C@H](CO[C@@H]2O[C@H](CO)[C@@H](O)[C@H](O)[C@H]2O)[C@@H](O)[C@H](O)[C@H]1O)=C\C=C\C=C(C)\C=C\C=C(/C)C(=O)O[C@@H]1O[C@H](CO[C@@H]2O[C@H](CO)[C@@H](O)[C@H](O)[C@H]2O)[C@@H](O)[C@H](O)[C@H]1O` [Crocin], the cell viability is 0.985 (inactive).

For the compound `N#CC[C@H](C1CCCC1)n1cc(-c2ncnc3[nH]ccc23)cn1` [(R)-Ruxolitinib], the cell viability was 0.967 (inactive).

On to `CNC(=O)c1cc(Oc2ccc(NC(=O)Nc3ccc(Cl)c(C(F)(F)F)c3)cc2)ccn1` [Sorafenib], for which the cell viability was 0.898 (inactive).

For `Nc1nc(=O)c2c([nH]1)NCC(CNc1ccc(C(=O)N[C@@H](CCC(=O)[O-])C(=O)[O-])cc1)N2C=O.[Ca+2]` (stereo partly drawn) [Calcium folinate], the cell viability was 1.68 (inactive).

Take `COc1cc([C@@H]2c3cc4c(cc3[C@@H](O[C@@H]3O[C@@H]5CO[C@@H](c6cccs6)O[C@H]5[C@H](O)[C@H]3O)[C@H]3COC(=O)[C@H]23)OCO4)cc(OC)c1O` [Teniposide]: the cell viability is 1.39 (inactive).

`Nc1ccn([C@@H]2O[C@H](CO)[C@@H](O)[C@@H]2O)c(=O)n1` [Cytarabine]: the cell viability was 0.654 (active).

As to `CC(C)C[C@@H](NC(=O)[C@H](O)[C@@H](N)Cc1ccccc1)C(=O)O.Cl` [Bestatin hydrochloride], the cell viability was 0.993 (inactive).

Regarding `CO[C@H]1C[C@@H]2CC[C@@H](C)[C@@](O)(O2)C(=O)C(=O)N2CCCC[C@H]2C(=O)O[C@H]([C@H](C)C[C@@H]2CC[C@@H](O)[C@H](OC)C2)CC(=O)[C@H](C)/C=C(\C)[C@@H](O)[C@@H](OC)C(=O)[C@H](C)C[C@H](C)/C=C/C=C/C=C/1C` [Rapamycin], the cell viability is 1.54 (inactive).
